Results as given in PubChem BioAssay (EPA / NIEHS).
Inconclusive results are not listed. Activity calls are given as the source filed them. Rule for the calls, unless noted: active = hit-call score of the fitted dose curve at least 0.9, where 1 is the maximum; inactive = score below 0.9.

Columns and labels:
[1] = UKN4_HCS_LUHMES_neurite_outgrowth: University of Konstanz (UKN) Leist Lab Neurite Outgrowth Assay in human LUHMES cells (UKN4) (AID 2284206); conditions: actives raise or lower the signal
Summary of the method: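 Day 0 switch to differentiation medium; day 2 replate (30000 cells/well) without cAMP and GDNF; compounds added 30 min–2 h later. At 23.5 h, 30 min calcein-AM/H-33342 live stain, then imaging.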

[2] = CCTE_Mundy_HCI_hNP1_Pro_ResponderAvgInten: CCTE's Proliferation Assay in human neuroprogenitor cells, Mundy Lab (AID 2284224; active = hit-call score of the fitted dose curve at least 0.9, where 1 is the maximum;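 note: human neural progenitor cells hNP1 derived from WA09 embryonic stem cells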)
Summary of the method: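 Proliferation read as average intensity of BrdU-positive cells, imaged at 26.25 h post-dosing: chemical exposure started after 40–44 h culture, BrdU during final 4 h, paraformaldehyde fixation. Positive-direction fit relative to DMSO.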

Q: What does the source list for `CC(C)Cc1ccc(C(C)C(=O)O)cc1` (configuration not stated)?
A: outcome [1]: inactive; outcome [2]: inactive
